# Assay results as given in the supplement of paper PMC6555819.
# Legend:
# Test in all cases: PBM binding z-score (relative to random genomic background probes); higher = stronger binding; sequences stand for … in GC…GCGATTGACAGCGTAGAATGAAGG
# [1] = system: FXR:RXRa (NR concentration 270 nM, RXRa partner concentration 90 nM)
# Procedure, shortened: (§1)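 Scanned fluorescence from custom Agilent 4×180K protein-binding microarrays was regression-normalized. Binding z-scores use random background probes as reference. Ligand-free nuclear receptor dimers were incubated on the arrays for 1 h and detected with antibodies against each partner (one per run).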
# [2] = system: LXRa:RXRa (NR concentration 270 nM, RXRa partner concentration 90 nM)
# Procedure, shortened: as §1
# [3] = system: LXRa homodimer (NR concentration 270 nM)
# Procedure, shortened: as §1
# [4] = system: LXRb:RXRa (NR concentration 270 nM, RXRa partner concentration 90 nM)
# Procedure, shortened: as §1
# [5] = system: LXRb homodimer (NR concentration 270 nM)
# Procedure, shortened: as §1
# [6] = system: PPARa:RXRa (NR concentration 270 nM, RXRa partner concentration 90 nM)
# Procedure, shortened: as §1
# [7] = system: PPARg:RXRa (NR concentration 180 nM, RXRa partner concentration 90 nM)
# Procedure, shortened: as §1
# [8] = system: PPARg:RXRa 270nM:90nM, anti-RXR (NR concentration 270 nM, RXRa partner concentration 90 nM)
# Procedure, shortened: as §1
# [9] = system: PPARg:RXRa 30nM:10nM, anti-RXR (NR concentration 30 nM, RXRa partner concentration 10 nM)
# Procedure, shortened: as §1
# [10] = system: PPARg:RXRa 90nM:30nM, anti-RXR (NR concentration 90 nM, RXRa partner concentration 30 nM)
# Procedure, shortened: as §1
# [11] = system: PPARg:RXRa DBDmut IVT, anti-RXR (DBD mutation: RXRa K156A/R161A, NR concentration 270 nM, RXRa partner concentration 90 nM)
# Procedure, shortened: as §1
# [12] = system: PPARg:RXRa IVT, anti-PPARg (NR concentration 270 nM, RXRa partner concentration 90 nM)
# Procedure, shortened: as §1
# [13] = system: PPARg DBDmut:RXRa IVT, anti-PPARg (DBD mutation: PPARg1 K132A/R137A, NR concentration 270 nM, RXRa partner concentration 90 nM)
# Procedure, shortened: as §1
# [14] = system: PPARg DBDmut IVT, anti-PPARg (DBD mutation: PPARg1 K132A/R137A, NR concentration 270 nM)
# Procedure, shortened: as §1
# [15] = system: PPARg homodimer (NR concentration 180 nM)
# Procedure, shortened: as §1
# [16] = system: PXR:RXRa (NR concentration 270 nM, RXRa partner concentration 90 nM)
# Procedure, shortened: as §1
# [17] = system: PXR homodimer (NR concentration 270 nM)
# Procedure, shortened: as §1
# [18] = system: RARa:RXR (NR concentration 270 nM, RXRa partner concentration 90 nM)
# Procedure, shortened: as §1
# [19] = system: RARa homodimer (NR concentration 270 nM)
# Procedure, shortened: as §1
# [20] = system: RARb:RXRa (NR concentration 270 nM, RXRa partner concentration 90 nM)
# Procedure, shortened: as §1
Sequence,PBM binding z-score [1],PBM binding z-score [2],PBM binding z-score [3],PBM binding z-score [4],PBM binding z-score [5],PBM binding z-score [6],PBM binding z-score [7],PBM binding z-score [8],PBM binding z-score [9],PBM binding z-score [10],PBM binding z-score [11],PBM binding z-score [12],PBM binding z-score [13],PBM binding z-score [14],PBM binding z-score [15],PBM binding z-score [16],PBM binding z-score [17],PBM binding z-score [18],PBM binding z-score [19],PBM binding z-score [20]
ATCTCTAGGCAAGACTCAGTTCAGTGAAGAACGC,-0.14,0.0146,-0.0156,-0.438,-0.221,-0.499,0.011,-0.156,-0.193,-0.262,0.117,-0.103,0.0484,-0.188,0.522,0.202,0.453,-0.255,-0.0609,-0.159
ATCTATAGGTAACCAAGTTCAGTGAATGCCGAAC,0.275,0.814,0.873,0.556,0.386,1.01,0.856,0.848,0.142,0.641,2.37,1.81,0.555,1.09,0.665,2.46,2.08,0.857,0.671,1.3
CCTTACGGGTCAAAGTTATAGCACGGGTGGTACG,6.21,3.95,0.182,3.42,0.711,5.06,5.04,5.46,2.56,4.63,1.88,3.45,0.255,0.0478,2.1,3.35,0.317,4.38,1,3.7
TTACCAAGGTGAGCGGAGGTCGTTGATCCAACTC,1.38,1.36,-0.4,0.829,-1.16,1.81,0.414,1.19,0.0694,0.605,1.19,2.32,-0.403,-0.114,-0.196,4.22,0.00572,1.51,-1.17,1.92
ATATGTAGGTTAGCTGGGGTCACTCAGACTAGGC,4.47,5.35,1.4,4.08,1.05,5.03,5.15,5.18,2.81,4.46,6.74,6.02,1.28,0.639,2.37,5.85,2.05,5.16,0.798,3.22
CGTCCAAGGTCATGGTCAGTGAAAGAGACTCGAA,6.75,5.27,0.622,4.03,0.455,5.74,5.32,5.75,2,4.28,3.19,3.62,0.127,0.155,3.09,3.98,0.701,4.83,1.11,5.11
CAAACTAGGTCACAGAGGTAAAAGTCCGTGCGTA,4.42,3.37,0.644,2.58,0.501,5.38,9.21,7.63,5.5,7.27,8.62,8.89,3.39,1.6,2.55,2.53,0.79,3.47,0.948,4.35
CCTTCCGGGTCACGAGGTTATAGCACGACGAGCG,5.95,4.51,0.67,3.92,0.139,5.88,7.46,6.88,3.82,6,5.56,6.43,0.639,-0.0446,2.53,4.81,0.436,5.82,0.661,4.55
TCGAGTATGTTAGGGGCATTCAGAATGGCGTCGA,0.201,0.198,-0.264,0.596,-0.345,0.669,0.0373,0.882,0.884,1.02,0.969,-0.000912,-0.506,-1.16,-0.24,0.712,0.579,0.48,0.135,0.606
GCTCGAAGGACAAGGTCAGAGCTTTGTCCGTAGA,1.53,1.79,-0.456,0.996,-0.575,2.56,0.738,1.72,-0.296,0.829,-0.135,0.583,-0.7,-0.691,0.73,1.59,-0.626,2.28,-0.618,3.44
GCTAACGGGTCAAAGGTTATAGCATGAATAGAAT,7.39,5.26,0.513,5.21,0.0725,6.84,10.4,8.58,9.26,9.13,3.51,5.64,0.399,0.838,1.81,5.59,0.2,7.51,0.254,4.19
AGATTGAGGTTATTAAGATCAGGGAATTGCGGTC,1.61,1.28,0.39,1.32,0.271,2.42,1.08,1.65,0.461,1.17,2.3,2.34,0.654,0.969,1.25,1.32,0.669,1.33,0.972,1.41
CATACAGGGTCAGCCAGGCCAGAGTAGGGACGGC,4.87,3.33,-0.255,2.24,0.282,4.45,3.65,3.21,0.666,2.01,1,2.6,0.502,0.692,1.27,2.5,0.168,3.13,0.562,4.1
TAGCCTAGGTCAGATCGGCCCAGTATACGCTATA,1.44,1.09,-0.637,0.955,-0.183,1.87,1.07,0.986,-0.286,0.142,0.85,1.85,-0.244,-1.36,-0.0384,0.228,-0.754,0.84,-0.69,2.95
TCTAGCAGGCCAGAGGGTCACTCATGAGGTACGG,0.745,0.822,-0.462,0.852,-1.1,2.2,1.64,2.87,2.19,2.63,0.668,1.02,-0.735,-1.14,0.486,1.64,-0.579,2.5,-0.79,2.24
